Laboratory results taken from PubChem BioAssay AID1159580 (chemical genetic matrix, 2015).
Screen size: about 5,500 compounds; about 2,000 (36%) were called active. Another 18% or so got no clear call; they are omitted. No stated cut-off is given here; in the data, active means normalized growth mostly below about 0.91 (no sharp cut-off); inconclusive means no clear call, values can overlap the other calls; inactive means mostly above about 0.92. The list shows a part of the results.

Assay: chemical genetic growth profiling, strain panel (AID 1159580);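 further: tested at 20 µM; growth read once vehicle control cultures reached saturation at 30 °C; 1 = growth at the plate median or of vehicle wells; lower values mean less growth of the strain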
Conditions: growth OD
[1] = S. cerevisiae deletion strains, locus YDL101C, strain DUN1, active compounds read low
[2] = S. cerevisiae deletion strains, locus YHR030C, strain SLT2, active compounds read low

Measured: normalized growth

CSc1ncc(C#N)c2nc(-c3ccc(N(C)C)cc3)nn12
inactive: S. cerevisiae deletion strains, locus YAL013W, strain DEP1, active compounds read low 1.01 | S. cerevisiae deletion strains, locus YBR229C, strain ROT2, active compounds read low 0.991 | [1] 0.974 | S. cerevisiae deletion strains, locus YDR150W, strain NUM1, active compounds read low 0.966 | S. cerevisiae deletion strains, locus YEL061C, strain CIN8, active compounds read low 1 | S. cerevisiae deletion strains, locus YGR078C, strain PAC10, active compounds read low 0.983 | S. cerevisiae deletion strains, locus YGR229C, strain SMI1, active compounds read low 1 | [2] 1 | S. cerevisiae deletion strains, locus YHR087W, strain rtc3, active compounds read low 1.05 | S. cerevisiae deletion strains, locus YJL187C, strain SWE1, active compounds read low 1.01 | S. cerevisiae deletion strains, locus YJR043C, strain POL32, active compounds read low 0.975 | S. cerevisiae deletion strains, locus YJR075W, strain HOC1, active compounds read low 0.994 | S. cerevisiae deletion strains, locus YKL190W, strain CNB1, active compounds read low 1.01 | S. cerevisiae deletion strains, locus YLR039C, strain RIC1, active compounds read low 1.08 | S. cerevisiae deletion strains, locus YLR058C, strain SHM2 (second series), active compounds read low 1.02 | S. cerevisiae deletion strains, locus YLR085C, strain ARP6, active compounds read low 1.02 | S. cerevisiae deletion strains, locus YLR262C, strain YPT6, active compounds read low 1.09 | S. cerevisiae deletion strains, locus YML094W, strain GIM5, active compounds read low 1.05 | S. cerevisiae deletion strains, locus YMR219W, strain ESC1, active compounds read low 1.01 | S. cerevisiae deletion strains, locus YMR263W, strain SAP30, active compounds read low 1.01 | S. cerevisiae deletion strains, locus YNL153C, strain GIM3, active compounds read low 0.985 | S. cerevisiae deletion strains, locus YNL298W, strain CLA4 (second series), active compounds read low 1.04 | S. cerevisiae deletion strains, locus YNL322C, strain KRE1, active compounds read low 1 | S. cerevisiae deletion strains, locus YNR030W, strain Alg12, active compounds read low 1.03 | S. cerevisiae deletion strains, locus YOL006C, strain TOP1, active compounds read low 1.04 | S. cerevisiae deletion strains, locus YPL055C, strain LGE1, active compounds read low 1.01 | S. cerevisiae deletion strains, locus YPL241C, strain CIN2, active compounds read low 1.01 | S. cerevisiae deletion strains, locus YPR135W, strain CTF4, active compounds read low 0.968 | S. cerevisiae strains, strain wild type, active compounds read low 1

OC(COc1ccc(F)cc1)(c1ccc(Cl)cc1)c1ccc(Cl)cc1
inactive: S. cerevisiae deletion strains, locus YAR019C, strain CDC15, active compounds read low 0.991 | S. cerevisiae deletion strains, locus YBL105C, strain PKC1, active compounds read low 0.985 | S. cerevisiae deletion strains, locus YBR135W, strain CKS1, active compounds read low 0.984 | S. cerevisiae deletion strains, locus YBR136W, strain MEC1, active compounds read low 1 | S. cerevisiae deletion strains, locus YBR160W, strain CDC28, active compounds read low 0.982 | S. cerevisiae deletion strains, locus YDL017W, strain CDC7, active compounds read low 0.988 | S. cerevisiae deletion strains, locus YDL028C, strain MPS1, active compounds read low 0.985 | [1] 0.974 | S. cerevisiae deletion strains, locus YDL108W, strain KIN28, active compounds read low 0.978 | S. cerevisiae deletion strains, locus YDL132W, strain cdc53, active compounds read low 0.987 | S. cerevisiae deletion strains, locus YDL214C, strain PRR2, active compounds read low 0.985 | S. cerevisiae deletion strains, locus YDR052C, strain DBF4, active compounds read low 0.989 | S. cerevisiae deletion strains, locus YDR054C, strain cdc34, active compounds read low 0.993 | S. cerevisiae deletion strains, locus YDR226W, strain ADK1, active compounds read low 0.983 | S. cerevisiae deletion strains, locus YDR477W, strain SNF1, active compounds read low 0.996 | S. cerevisiae deletion strains, locus YER123W, strain YCK3, active compounds read low 0.96 | S. cerevisiae deletion strains, locus YER133W, strain GLC7, active compounds read low 0.987 | S. cerevisiae deletion strains, locus YFL009W, strain cdc4, active compounds read low 0.993 | S. cerevisiae deletion strains, locus YFL029C, strain CAK1, active compounds read low 0.988 | S. cerevisiae deletion strains, locus YFR003C, strain YPI1, active compounds read low 0.989 | S. cerevisiae deletion strains, locus YFR019W, strain FAB1, active compounds read low 1 | S. cerevisiae deletion strains, locus YFR028C, strain CDC14, active compounds read low 0.986 | S. cerevisiae deletion strains, locus YGR040W, strain KSS1, active compounds read low 0.981 | S. cerevisiae deletion strains, locus YGR052W, strain FMP48, active compounds read low 1.08 | S. cerevisiae deletion strains, locus YGR092W, strain DBF2, active compounds read low 0.962 | [2] 1.07 | S. cerevisiae deletion strains, locus YHR079C, strain IRE1, active compounds read low 1.08 | S. cerevisiae deletion strains, locus YHR082C, strain KSP1, active compounds read low 1.07 | S. cerevisiae deletion strains, locus YHR205W, strain SCH9, active compounds read low 0.964 | S. cerevisiae deletion strains, locus YIL147C, strain SLN1, active compounds read low 0.98 | S. cerevisiae deletion strains, locus YJL095W, strain BCK1, active compounds read low 1.08 | S. cerevisiae deletion strains, locus YJL128C, strain PBS2, active compounds read low 0.939 | S. cerevisiae deletion strains, locus YJL157C, strain FAR1, active compounds read low 0.988 | S. cerevisiae deletion strains, locus YJR016C, strain ILV3, active compounds read low 0.984 | S. cerevisiae deletion strains, locus YJR066W, strain TOR1 (second series), active compounds read low 0.971 | S. cerevisiae deletion strains, locus YJR066W, strain TOR1, active compounds read low 1.12 | S. cerevisiae deletion strains, locus YKL048C, strain ELM1, active compounds read low 0.984 | S. cerevisiae deletion strains, locus YKL067W, strain YNK1, active compounds read low 0.988 | S. cerevisiae deletion strains, locus YKL101W, strain HSL1, active compounds read low 0.98 | S. cerevisiae deletion strains, locus YKL193C, strain SDS22, active compounds read low 0.991 | S. cerevisiae deletion strains, locus YKL203C, strain TOR2, active compounds read low 1.08 | S. cerevisiae deletion strains, locus YLR113W, strain HOG1, active compounds read low 0.957 | S. cerevisiae deletion strains, locus YLR133W, strain CKI1, active compounds read low 0.989 | S. cerevisiae deletion strains, locus YLR403W, strain SFP1, active compounds read low 1 | S. cerevisiae deletion strains, locus YML070W, strain DAK1, active compounds read low 0.99 | S. cerevisiae deletion strains, locus YMR001C, strain CDC5, active compounds read low 0.984 | S. cerevisiae deletion strains, locus YMR205C, strain PFK2 (second series), active compounds read low 0.995 | S. cerevisiae deletion strains, locus YMR277W, strain FCP1, active compounds read low 0.992 | S. cerevisiae deletion strains, locus YNL006W, strain LST8, active compounds read low 0.998 | S. cerevisiae deletion strains, locus YNL020C, strain ARK1, active compounds read low 0.988 | S. cerevisiae deletion strains, locus YNL161W, strain CBK1, active compounds read low 0.988 | S. cerevisiae deletion strains, locus YNL183C, strain NPR1, active compounds read low 1.09 | S. cerevisiae deletion strains, locus YNL207W, strain RIO2, active compounds read low 0.997 | S. cerevisiae deletion strains, locus YNL222W, strain SSU72, active compounds read low 0.991 | S. cerevisiae deletion strains, locus YNL307C, strain MCK1 (second series), active compounds read low 0.981 | S. cerevisiae deletion strains, locus YOL078W, strain AVO1, active compounds read low 0.994 | S. cerevisiae deletion strains, locus YOL136C, strain PFK27, active compounds read low 0.966 | S. cerevisiae deletion strains, locus YOR061W, strain CKA2, active compounds read low 0.988 | S. cerevisiae deletion strains, locus YOR119C, strain RIO1, active compounds read low 1.02 | S. cerevisiae deletion strains, locus YOR231W, strain MKK1, active compounds read low 1.06 | S. cerevisiae deletion strains, locus YOR329C, strain SCD5, active compounds read low 0.984 | S. cerevisiae deletion strains, locus YPL031C, strain PHO85, active compounds read low 0.981 | S. cerevisiae deletion strains, locus YPL153C, strain RAD53, active compounds read low 0.984 | S. cerevisiae deletion strains, locus YPL204W, strain HRR25, active compounds read low 0.986 | S. cerevisiae deletion strains, locus YPL209C, strain IPL1, active compounds read low 0.992 | S. cerevisiae deletion strains, locus YPL256C, strain CLN2, active compounds read low 1.07 | S. cerevisiae deletion strains, locus YPR025C, strain CCL1, active compounds read low 0.992 | S. cerevisiae deletion strains, locus YPR106W, strain ISR1, active compounds read low 0.983 | S. cerevisiae deletion strains, locus YPR111W, strain DBF20, active compounds read low 0.984 | S. cerevisiae deletion strains, strain NNK1, active compounds read low 0.992 | S. cerevisiae deletion strains, strain TSCII, active compounds read low 0.991
